# Results filed as inconclusive are left out. Where a call stands in place of a potency, no number is given. A number with no mark means an inactive call. Active and inactive are the calls of the source. Calls come from the whole dose curve; as a rule, active = well fitted inhibition curve with a large enough effect in the repeat runs; inconclusive = weak or mixed curves; inactive = no such curve, though single readings can be large or run the other way.
# Molecular target: Estrogen receptor (Homo sapiens) (UniProt P03372)
# Assay: qHTS assay to identify small molecule antagonists of the estrogen receptor alpha (ER-alpha) signaling pathway using the BG1 cell line in the presence of 0.1 nM 17-beta-estradiol (AID 1259244); note: nearly all actives have a fitted effect of over 50% in size
# Conditions: VM7Luc4E2 (BG1) ERE-luciferase, antagonist mode, 0.1 nM E2, 22 h; series mostly up to 92.4 µM
# Text: National Center for Advancing Translational Sciences [NCATS]
# NIH Chemical Genomics Center [NCGC]
# U.S. Environmental Protection Agency [EPA]
# National Institutes of Environmental Health Sciences [NIEHS]
# National Toxicology Program [NTP]
# U.S. Food and Drug Administration [FDA]
# Estrogen receptor (ER), a member of the nuclear hormone receptor plays an important role in development, metabolic homeostasis and reproduction. Two subtypes of ER, ER-alpha and ER-beta, have similar expression patterns with some uniqueness in both types. Endocrine disrupting chemicals (EDCs) and their interactions with steroid hormone receptors like ER causes disruption of normal endocrine function. Therefore, it is important to understand the effect of environmental chemicals in ER signaling pathway. For identifying ER antagonists, VM7Luc4E2 cell line was used to screen against Tox21 compound libraries.
# VM7Luc4E2 cell line (provided by Denison MS, University of California) endogenously express full-length ER-alpha and is stably transfected with a plasmid containing four estrogen responsive elements (ERE) upstream of a luciferase reporter gene. The current screening for identification of ER-alpha inhibitors against Tox21 compound libraries used lower concentration (0.1 nM) of 17beta-Estradiol as a stimulator.
# Tox21 Assay Protocol Summary:
# VM7Luc4E2 cells were cultured in phenol red free assay medium containing 10% charcoal stripped FBS for 5 days prior to the assay. The cells were dispensed at 4,000 cells/well in 4 uL of assay medium into white wall/solid-bottom 1536-well plates (Corning Life Sciences, Corning, NY) using a Multidrop Combi (ThermoFisher Scientific, Waltham, MA) dispenser. After the assay plates were incubated at 37C and 5% CO2 for 24 hr, 23 nL of compounds dissolved in DMSO, positive controls or DMSO only was transferred to the assay plates by a Pintool station (Kalypsys, San Diego, CA). The transfer of compounds was followed by the addition of 1 uL of 0.1 nM (final concentration) agonist (17beta-Estradiol)/assay medium using a Flying Reagent Dispenser (FRD, Aurora Discovery, San Diego, CA). The plates were incubated at 37C and 5% CO2 for 22 hr. For luciferase reporter gene assay, 4 uL of ONE-Glo reagent (Promega Corporation, Madison, WI) was added to each well using the FRD and after 30 min incubation at room temperature luminescence intensity was measured using ViewLux plate reader (PerkinElmer, Shelton, CT).
# Chain of Estrogen receptor (Homo sapiens) (P03372 whole entry, looked up): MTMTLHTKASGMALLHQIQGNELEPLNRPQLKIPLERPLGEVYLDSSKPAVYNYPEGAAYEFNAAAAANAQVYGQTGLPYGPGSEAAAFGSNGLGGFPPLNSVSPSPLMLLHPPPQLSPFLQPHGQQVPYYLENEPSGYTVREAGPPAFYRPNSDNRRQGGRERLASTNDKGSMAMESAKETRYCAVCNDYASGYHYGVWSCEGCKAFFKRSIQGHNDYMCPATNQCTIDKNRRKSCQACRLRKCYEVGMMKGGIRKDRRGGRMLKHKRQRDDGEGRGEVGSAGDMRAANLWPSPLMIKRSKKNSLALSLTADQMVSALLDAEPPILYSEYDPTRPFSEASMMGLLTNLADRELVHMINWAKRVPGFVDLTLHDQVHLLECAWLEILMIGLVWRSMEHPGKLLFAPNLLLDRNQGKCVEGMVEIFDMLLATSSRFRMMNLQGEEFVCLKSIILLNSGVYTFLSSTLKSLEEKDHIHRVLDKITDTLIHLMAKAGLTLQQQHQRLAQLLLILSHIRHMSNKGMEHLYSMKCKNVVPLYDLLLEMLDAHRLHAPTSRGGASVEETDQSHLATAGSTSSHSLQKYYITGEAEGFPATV
SMILES,Potency,"activity change, negative = inhibition"
COc1cccc([C@H](O)C2CCN(CCc3ccc(F)cc3)CC2)c1OC,inactive,–
Clc1cccc(C(c2ccc3nc[nH]c3c2)n2ccnc2)c1 (stereo not given),inactive,–
CC(C)NC(=O)c1ccccc1N,inactive,–
OCC(O)c1ccccc1 (stereo not given),inactive,–
CCCCCCCCCCCCCCCCN,inactive,–
CC(=O)c1ccc(Cl)c(Cl)c1Cl,inactive,–
O=C(OCCOCCOCCOC(=O)c1ccccc1)c1ccccc1,inactive,–
S=c1[nH][nH]c(=S)s1,inactive,–
CCN(CC)CC(=O)OCC(=O)[C@@]1(O)CC[C@H]2[C@@H]3CCC4=CC(=O)CC[C@]4(C)[C@H]3[C@@H](O)C[C@@]21C,inactive,–
Cc1nc(C)c(C)nc1C,inactive,–
C/C(=C(\CCO)SS/C(CCO)=C(\C)N(C=O)Cc1cnc(C)nc1N)N(C=O)Cc1cnc(C)nc1N,inactive,–
Cc1cc(C)n(CO)n1,inactive,–
O=C(O)c1cccc(C(=O)O)c1C(=O)O,inactive,–
CCCCCCCCCCCCCCCCCCCl,–,-0.369% [at 8.39 µM]
CCCCCCCCS,inactive,–
C=CCCC,inactive,–
O=C(N[C@@H](Cc1ccccc1)[C@@H](O)C(=O)N1C[C@@H](O)[C@@H](O)C1)c1cc2cc(Cl)ccc2[nH]1,inactive,–
Clc1cc(Cl)c2c(c1)N=C1CCCCCN1C2,inactive,–
Cc1c(N=C=O)cccc1N=C=O,inactive,–
Cc1ccccc1CCO,inactive,–

SMILES,Potency,"activity change, negative = inhibition"
CC(C)(C)NCC(O)COc1ccc(NC(=O)NC2CCCCC2)cc1 (stereo not given),inactive,–
Oc1ccc(CCNCCCCCCNCCc2ccccc2)cc1O,inactive,–
CCCC1CCOC(C)S1 (stereo not given),inactive,–
O=C(O)c1ccc(O)c(O)c1,inactive,–
CC(CC(C#N)(c1ccccc1)C(C)C)N(C)C (stereo not given),inactive,–
O=C(C1CCCCC1)N1CC(=O)N2CCCc3ccccc3C2C1 (stereo not given),inactive,–
O=C(O)c1ccc2c(c1)nc(C(=O)NC1CCN(C3CC3)CC1)n2Cc1cc(-c2ccc(Cl)s2)on1,–,-4.46% [at 19 µM]
O=C(Nc1ccccc1)c1cc([N+](=O)[O-])ccc1Cl,inactive,–
NC(=O)c1cc[n+](CC2=C(C(=O)[O-])N3C(=O)[C@@H](NC(=O)Cc4cccs4)[C@H]3SC2)cc1,inactive,–
NC(=O)c1ccccc1,inactive,–
CC(C)(C)N,inactive,–
CCCCCCCCCCCC(=O)OCC,inactive,–
Nc1ccc(C(=O)Oc2ccccc2)c(O)c1,inactive,–
CCCCCCC/C=C/C=O,inactive,–
O=[N+]([O-])c1cccc(I)c1,inactive,–
SCCOCCOCCS,inactive,–
O=c1c2ccccc2oc2ccccc12,inactive,–
CC1(C)[C@@H]2CC[C@]3(C2)[C@@H]1C(=O)CCC3(C)C,inactive,–
CC(C)CC(C)(C)C,inactive,–
c1ccc(CCNc2nc(-c3ccccc3)cs2)cc1,inactive,–

# Source: PubChem BioAssay (Tox21)
